This is a sample that favours compounds with a hit; in the whole collection about 4.2% have one here.
SW480 rereplic: A quantitative high throughput screen for small molecules that induce DNA re-replication in SW480 colon adenocarcinoma cells; SW480 DNA re-replication, Hoechst DNA content imaging, 48 h; Potency, µM (top dose mostly 46.1 µM), usual class: activators; 340,000 tested, 1.8% active; note: nearly all actives have a fitted effect of over 55% in size
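SW480 cells exposed to compounds for 48 hr at 37 C, 5% CO2, then Hoechst-stained 40 min. Nuclear DNA content imaged by fluorescence scanning (405 nm excitation, 500-530 nm emission); re-replication scored as increased high-intensity nuclei.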
MCF10A rerep: A quantitative high throughput screen for small molecules that induce DNA re-replication in MCF 10a normal breast cells; MCF 10A DNA re-replication, Hoechst nuclear intensity, 48 h; Potency, µM (doses to about 46.1 µM), hits mostly activators; 350,000 tested, 2.9% active; note: nearly all actives have a fitted effect of over 50% in size
A-T KAP1 phos: qHTS Assay for Identifying a Potential Treatment of Ataxia-Telangiectasia; F2112 A-T fibroblasts, KAP-1 phosphorylation AlphaLISA; neocarzinostatin DNA damage 30 min before lysis; Potency, µM (series often up to 57.5 µM), most hits filed as activators; 320,000 tested, 0.19% active; note: nearly all actives have a fitted effect of over 45% in size
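ATM-like activity read as KAP-1 phosphorylation via AlphaLISA donor/acceptor antibody pairs after lysis and 6 hr at 25C. Cells were ATM-null patient fibroblasts (F2112, hTERT), dosed 60 min, then exposed to the DSB inducer NCS for 30 min.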
Integrin act MD: qHTS for Activators of Integrin-Mediated Alleviation for Muscular Dystrophy. alpha7betagal myoblasts, beta-gal FDG fluorescence, 48 h. Potency, µM (titrated, usually from 38.3 µM), actives largely listed as activators. 350,000 tested, 0.064% active; note: nearly all actives have a fitted effect of over 60% in size
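alpha7betagal+/- myoblasts (passage 13, 250/well) treated 48 h at 37C with compounds at 1:260 dilution of DMSO stock. Lysed, then beta-galactosidase activity read as FDG fluorescence (ex 480/em 540) after 30 min, with pre-read for autofluorescence.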
Mito fusion act: qHTS Assay for Small Molecule Inhibitors of Mitochondrial Division or Activators of Mitochondrial Fusion; AID 485298, 2010; S. cerevisiae fusion-defective mutant growth rescue, CellTiterGlo 48 h; 320,000 tested, 0.23% active; Potency, µM (top dose mostly 46.1 µM), hits mostly activators; note: nearly all actives have a fitted effect of over 45% in size
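S. cerevisiae fusion-defective temperature-sensitive mutants (e.g. fzo1-1, mgm1-5) grown 48 h at 37C in YPEG (ethanol/glycerol non-fermentable) medium with 23 nl compound per well; growth rescue read as CellTiterGlo luminescence.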
Numbers stand for hits; . = inactive; ? = inconclusive; / = no result given; [ ] = another dose, or the depositor's remark. Calls come from the whole dose curve; as a rule, active = well fitted activation curve with a large enough effect; inconclusive = small, poorly fitted or top-dose-only effect; inactive = no such curve, though single readings can be large or run the other way.

SMILES	SW480 rereplic	MCF10A rerep	A-T KAP1 phos	Integrin act MD	Mito fusion act
COCC1CCCCN1C(=O)CCCn1nnnc1CN1CCC(C)CC1 (stereo not drawn)	.	.	.	.	.
CC1CCN(S(=O)(=O)c2ccc(NC(=O)CN3CCCC3)cc2)CC1	.	9.2µM	.	.	.
CC1CCN(Cc2nnnn2CCCC(=O)NC(c2ccccn2)C(F)(F)F)CC1 (stereo not drawn)	.	21µM	.	.	.
CCc1ccc(S(=O)(=O)/N=C2\C=CC(=O)c3ccccc32)cc1	/	/	.	/	.
CCN(C(=O)CSc1nncn1-c1ccccc1)C1CCS(=O)(=O)C1 (stereo not drawn)	.	.	.	.	.
Cc1cccc(C2NC(=O)c3ccccc3N2)c1 (stereo not drawn)	16µM	15µM	/	.	/
N#Cc1nc(Nc2cccc(Cl)c2)c2ncn(C3CCCC3)c2n1	?	?	.	/	.
COc1ccc(N(CC(=O)N2CCN(c3cc(C)ccc3C)CC2)S(=O)(=O)c2c(C)noc2C)cc1	.	?	.	?	.
O=C(O)C1=CC[C@@H](c2ccc(Cl)cc2)N(S(=O)(=O)c2ccc(Cl)cc2)[C@H]1c1cccc(Cl)c1	.	.	.	.	.
CCCOc1c(OC)cccc1C1CC(=O)Nc2cc3c(cc21)OCCO3 (stereo not drawn)	?	5.8µM	.	.	.
Cc1cc(N/N=C/c2ccccc2[N+](=O)[O-])nc(-n2nc(C)cc2C)n1	.	.	.	.	.
COc1ccc(S(=O)(=O)N(C)C)cc1NC(=O)CSc1nc(N)cc(N)n1	.	.	.	.	.
COc1ccc([C@H]2CC(=O)C=C(c3ccccc3-c3ccccc3)C2)cc1	?	16µM	.	.	.
CNC(=S)N(CCc1ccc(S(N)(=O)=O)cc1)C1CC(=O)N(c2ccccc2F)C1=O (stereo not drawn)	5.8µM	.[9.22 µM]	.	.	.
O=C(Nc1ccc(Cl)cc1)N1CCCN(Cc2ccc(F)cc2)C1	?	21µM	.	.[7.66 µM]	.
O=C1NN=C2CCCCCCC12 (stereo not drawn)	/	/	/	.	/
COCCNC(=S)NN=C1CCCCC1	18µM	.	.	.	.
O=C(N/N=C\c1c(O)ccc2ccccc12)c1ccc(O)cc1	?	.	.	.	.
CC(C)=CCC/C(C)=C/CNC(=O)C[C@H]1C[C@H](C(=O)N(C(C)C)C(C)C)[C@@]2(C)c3[nH]c4cc(-c5ccco5)ccc4c3CCN2C1=O	.[9.22 µM]	?	.	.	/
CCCCCCc1cc2cc(C(=O)Nc3ccc(OC)cc3)c(=O)oc2cc1O	15µM	0.73µM	.	.	.
COc1ccc(CCNC(=O)CCCn2c(=S)[nH]c3cc4c(cc3c2=O)OCO4)cc1OC	/	/	/	.	/
COc1ccc(-c2cc(N)n(S(=O)(=O)c3c(F)c(F)c(F)c(F)c3F)n2)cc1OC	?	?	.	.[7.66 µM]	.
Cc1ccc(C)c(Oc2coc3cc(OCC(=O)Nc4ccccc4C(C)C)ccc3c2=O)c1	/	/	.	/	?
O=C(CSCC(=O)N1CCCc2ccccc21)Nc1nc(-c2ccccc2)cs1	.	.	.	.	18µM
O=C(Nc1ccc(OCC(F)(F)C(F)F)c(C(F)(F)F)c1)c1ccc(Cl)cc1	?	23.1µM	/	.	/
SMILES	SW480 rereplic	MCF10A rerep	A-T KAP1 phos	Integrin act MD	Mito fusion act
CCN1CCC(O)(/C=C/c2ccc(C(C)C)cc2)C(C(=O)/C=C/c2ccc(C(C)C)cc2)C1 (stereo not drawn)	?	12µM	/	.	/
c1ccc(-c2nc(NCc3ccco3)c3ccccc3n2)nc1	5.8µM	?	/	.	.
CCN(CC)C(=O)[C@H]1CC(CC(=O)NCC23CC4CC(CC(C4)C2)C3)C(=O)N2CCc3c([nH]c4ccccc34)[C@]12C (stereo partly drawn)	23µM	?	.	.	/
O=C1NC(=S)S/C1=C\c1ccc(SCc2ccccc2)o1	?	3.7µM	.	.	.
N#CC1=C(N)Oc2ccc3ccccc3c2C1c1cccnc1 (stereo not drawn)	4.6µM	1.6µM	.	.	.
COc1ccc(NS(=O)(=O)c2ccc(O)c(NC(=O)c3cc4c(C)nn(-c5ccc(F)cc5)c4s3)c2)cc1	?	8.2µM	.	.	.
COc1ccc(C2CC(=O)N3C(=C2C#N)SCC3(O)c2ccccc2)cc1 (stereo not drawn)	.	.	.	.	.
Cc1ccc(S(=O)(=O)N2CCC(=O)N(C(COCc3ccc(C(F)(F)F)cc3)Cc3ccccc3)CC2)cc1 (stereo not drawn)	.	3.7µM	.	.	.
COC(=O)c1ccc2c(=O)n(CCN3CCOCC3)c(SCC(=O)c3ccccc3)nc2c1	.	.	18µM	.	.
O=C(C[n+]1ccccc1)c1ccc(NC(=O)c2ccccc2)cc1	.	.	.	.	.
CCN(C(=O)COC(=O)C(c1ccccc1)c1ccccc1)c1c(N)n(Cc2ccccc2)c(=O)[nH]c1=O	.	.	/	.	/
CN(CC(=O)NC1CCN(Cc2ccccc2)CC1)S(=O)(=O)c1ccc(Br)s1	.	.	.	.	.
C=C1C(=O)C23C(O)C1CCC2C12CCCC(C)(COC(C)=O)C1C(O)C3(O)OC2 (stereo not drawn)	?	0.73µM	/	.	/
COc1cccc(/C=C2\CCC(C3CCCC3)C2=O)c1 (stereo not drawn)	.	.	.	.	.
CCOC(=O)C1=C(O)C(=O)N(Cc2ccccc2)C1	.	.	1.1µM	.	.
O=C(NCC1CCCN(C2Cc3ccccc3C2)C1)c1cccs1 (stereo not drawn)	.	.	.	.	.
COc1ccc(C(=O)N(C)Cc2cnn(Cc3ccccc3)c2)cc1S(=O)(=O)N1CCOCC1	4.11µM	3.66µM	.	.	.
CCOC(=O)c1oc2ccc(S(=O)(=O)n3nc(-c4ccc(OC)cc4)cc3N)cc2c1C	?	?	.	.	13µM
O=C1COc2ccc(S(=O)(=O)N3CCN(c4cccc(C(F)(F)F)c4)CC3)cc2N1	?	.	.	.	.
Cc1c(CCO)c(=O)n2c([nH]c3ccccc32)c1C#N	.	.	.	.	.
COc1ccc(S(=O)(=O)N(C)CC(=O)Nc2c(F)cccc2F)cc1	18µM	8.2µM	.	.	.
[O-][N+]1=c2ccc(Nc3ccccc3)cc2=NC12CCCCC2	7.3µM	7.3µM	.	.	.
CCOc1ccc(N(C)S(=O)(=O)c2ccc(-c3cc(C)no3)s2)cc1	9.2µM	4.61µM	.	.	.
COCCCNC(=O)c1c(N)n(/N=C/c2ccccn2)c2nc3ccccc3nc12	?	?	.	.	.
COc1cc2c(cc1OC)C(C)N(C(=O)Nc1ccccc1)CC2 (stereo not drawn)	5.2µM	?	.	?	.
CCc1nc(SCC(=O)Nc2cc(C)ccc2OC)c2c(C)c(C)sc2n1	.	.	.	.	.
O=C(c1ccccc1)c1ccc(O)c(O)c1O	.	.	/	.	/
O=C(c1ccc([N+](=O)[O-])cc1)N1C=CC(C(F)(F)F)=NCC1	.	.	.	.	.

Compound activity: PubChem BioAssay, National Center for Advancing Translational Sciences (NCATS)
